Reference: PubChem BioAssay AID1159580 (chemical genetic matrix, 2015)
Hit rate of the full screen: of about 5,500 compounds, about 2,000 (36%) were called active. Not shown: some 18% with an inconclusive outcome. No stated cut-off is given here; in the data, active means normalized growth mostly below about 0.91 (no sharp cut-off); inconclusive means no clear call, values can overlap the other calls; inactive means mostly above about 0.92. Some of the results follow.

Test: chemical genetic growth profiling, strain panel (AID 1159580);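 further: tested at 20 µM; growth read once vehicle control cultures reached saturation at 30 °C; 1 = growth at the plate median or of vehicle wells; lower values mean less growth of the strain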
Conditions: growth OD

Measured: normalized growth

C[C@]12CCC3c4ccc(O)cc4CCC3C1CC[C@@H]2O (stereo not given in full)
inactive: S. cerevisiae deletion strains, locus YJR066W, strain TOR1, hits give low values 0.902 | S. cerevisiae deletion strains, locus YJR075W, strain HOC1, hits give low values 1.02 | S. cerevisiae deletion strains, locus YKL009W, strain mrt4, hits give low values 0.892 | S. cerevisiae deletion strains, locus YKL068W, hits give low values 1.02 | S. cerevisiae deletion strains, locus YKL085W, strain MDH1 (second series), hits give low values 1.04 | S. cerevisiae deletion strains, locus YKL085W, strain MDH1, hits give low values 1.04 | S. cerevisiae deletion strains, locus YKL160W, strain elf1, hits give low values 0.988 | S. cerevisiae deletion strains, locus YKL190W, strain CNB1, hits give low values 1.03 | S. cerevisiae deletion strains, locus YKR001C, strain vps1, hits give low values 0.915 | S. cerevisiae deletion strains, locus YKR026C, strain gcn3, hits give low values 1.03 | S. cerevisiae deletion strains, locus YKR091W, strain srl3, hits give low values 1.02 | S. cerevisiae deletion strains, locus YLL001W, strain dnm1, hits give low values 1.02 | S. cerevisiae deletion strains, locus YLL026W, hits give low values 0.982 | S. cerevisiae deletion strains, locus YLL041C, strain sdh2, hits give low values 1.02 | S. cerevisiae deletion strains, locus YLR027C, strain aat2, hits give low values 0.973 | S. cerevisiae deletion strains, locus YLR039C, strain RIC1, hits give low values 0.866 | S. cerevisiae deletion strains, locus YLR058C, strain SHM2, hits give low values 1 | S. cerevisiae deletion strains, locus YLR102C, strain apc9, hits give low values 1.01 | S. cerevisiae deletion strains, locus YLR113W, strain HOG1, hits give low values 0.983 | S. cerevisiae deletion strains, locus YLR221C, strain rsa3, hits give low values 0.977 | S. cerevisiae deletion strains, locus YLR258W, strain gsy2, hits give low values 0.96 | S. cerevisiae deletion strains, locus YLR262C, strain YPT6, hits give low values 0.819 | S. cerevisiae deletion strains, locus YLR268W, strain sec22, hits give low values 0.936 | S. cerevisiae deletion strains, locus YLR320W, strain mms22, hits give low values 0.892 | S. cerevisiae deletion strains, locus YLR330W, strain CHS5, hits give low values 1 | S. cerevisiae deletion strains, locus YLR342W, strain FKS1 (second series), hits give low values 0.868 | S. cerevisiae deletion strains, locus YLR342W, strain FKS1, hits give low values 1 | S. cerevisiae deletion strains, locus YLR357W, strain rsc2, hits give low values 1.03 | S. cerevisiae deletion strains, locus YLR370C, strain arc18, hits give low values 1 | S. cerevisiae deletion strains, locus YLR371W, strain rom2, hits give low values 1.02 | S. cerevisiae deletion strains, locus YLR384C, strain iki3, hits give low values 1.02 | S. cerevisiae deletion strains, locus YLR418C, strain cdc73, hits give low values 0.896 | S. cerevisiae deletion strains, locus YML016C, strain PPZ1, hits give low values 1.01 | S. cerevisiae deletion strains, locus YML032C, strain rad52, hits give low values 0.977 | S. cerevisiae deletion strains, locus YML120C, strain ndi1, hits give low values 0.996 | S. cerevisiae deletion strains, locus YML124C, strain tub3, hits give low values 1.01 | S. cerevisiae deletion strains, locus YMR058W, strain fet3, hits give low values 0.917 | S. cerevisiae deletion strains, locus YMR078C, strain ctf18, hits give low values 0.985 | S. cerevisiae deletion strains, locus YMR125W, strain sto1, hits give low values 1.1 | S. cerevisiae deletion strains, locus YMR129W, hits give low values 1.02 | S. cerevisiae deletion strains, locus YMR205C, strain PFK2, hits give low values 1.01 | S. cerevisiae deletion strains, locus YMR223W, strain ubp8, hits give low values 0.974 | S. cerevisiae deletion strains, locus YMR231W, strain pep5, hits give low values 1.01 | S. cerevisiae deletion strains, locus YMR263W, strain SAP30, hits give low values 0.98 | S. cerevisiae deletion strains, locus YMR307W, strain GAS1, hits give low values 0.929 | S. cerevisiae deletion strains, locus YNL067W, strain RPL9B, hits give low values 0.978 | S. cerevisiae deletion strains, locus YNL071W, strain lat1, hits give low values 0.958 | S. cerevisiae deletion strains, locus YNL153C, strain GIM3, hits give low values 0.955 | S. cerevisiae deletion strains, locus YNL183C, strain NPR1, hits give low values 0.912 | S. cerevisiae deletion strains, locus YNL209W, strain ssb2, hits give low values 1.01 | S. cerevisiae deletion strains, locus YNL233W, strain BNI4, hits give low values 0.997 | S. cerevisiae deletion strains, locus YNL248C, strain rpa49, hits give low values 0.993 | S. cerevisiae deletion strains, locus YNL250W, strain rad50, hits give low values 0.955 | S. cerevisiae deletion strains, locus YNL271C, strain bni1, hits give low values 0.977 | S. cerevisiae deletion strains, locus YNL307C, strain MCK1, hits give low values 0.987 | S. cerevisiae deletion strains, locus YNL322C, strain KRE1 (second series), hits give low values 1.03 | S. cerevisiae deletion strains, locus YNR049C, strain mso1, hits give low values 1.02 | S. cerevisiae deletion strains, locus YNR052C, strain pop2, hits give low values 0.928 | S. cerevisiae deletion strains, locus YOL006C, strain TOP1, hits give low values 0.744 | S. cerevisiae deletion strains, locus YOL012C, strain htz1 1.8 | S. cerevisiae deletion strains, locus YOL147C, strain pex11, hits give low values 1 | S. cerevisiae deletion strains, locus YOR001W, strain rrp6, hits give low values 0.948 | S. cerevisiae deletion strains, locus YOR061W, strain CKA2, hits give low values 0.984 | S. cerevisiae deletion strains, locus YOR069W, strain VPS5, hits give low values 1 | S. cerevisiae deletion strains, locus YOR070C, strain gyp1, hits give low values 0.974 | S. cerevisiae deletion strains, locus YOR080W, strain dia2, hits give low values 0.996 | S. cerevisiae deletion strains, locus YOR083W, strain WHI5, hits give low values 0.96 | S. cerevisiae deletion strains, locus YOR106W, strain vam3, hits give low values 0.934 | S. cerevisiae deletion strains, locus YOR136W, strain idh2, hits give low values 0.978 | S. cerevisiae deletion strains, locus YOR144C, strain elg1, hits give low values 0.974 | S. cerevisiae deletion strains, locus YOR231W, strain MKK1, hits give low values 0.928 | S. cerevisiae deletion strains, locus YOR265W, strain rbl2, hits give low values 0.986 | S. cerevisiae deletion strains, locus YOR270C, strain vph1, hits give low values 0.797 | S. cerevisiae deletion strains, locus YOR290C, strain snf2, hits give low values 0.906 | S. cerevisiae deletion strains, locus YOR316C, strain cot1, hits give low values 1 | S. cerevisiae deletion strains, locus YPL051W, strain arl3, hits give low values 0.953 | S. cerevisiae deletion strains, locus YPL055C, strain LGE1, hits give low values 0.907 | S. cerevisiae deletion strains, locus YPL078C, strain atp4, hits give low values 0.963 | S. cerevisiae deletion strains, locus YPL106C, strain sse1, hits give low values 1.08 | S. cerevisiae deletion strains, locus YPL240C, strain hsp82, hits give low values 0.999 | S. cerevisiae deletion strains, locus YPL256C, strain CLN2, hits give low values 0.99 | S. cerevisiae deletion strains, locus YPR119W, strain clb2, hits give low values 1.03 | S. cerevisiae deletion strains, locus YPR141C, strain kar3, hits give low values 1.03 | S. cerevisiae deletion strains, locus YPR163C, strain tif3, hits give low values 0.963 | S. cerevisiae deletion strains, locus YPR167C, strain met16, hits give low values 0.985 | S. cerevisiae deletion strains, strain wtn01, hits give low values 0.92 | S. cerevisiae strains, strain wild type, hits give low values 1
active: S. cerevisiae deletion strains, locus YLR262C, strain YPT6 (second series), hits give low values 0.738 | S. cerevisiae deletion strains, locus YNL298W, strain CLA4, hits give low values 0.897 | S. cerevisiae deletion strains, locus YOR184W, strain ser1, hits give low values 0.857
